From PubChem BioAssay (Tox21)
Several values for one entry are separate records, joined by “and”; a condition that tells them apart may be missing. Identical values can stand only once. Results filed as inconclusive are left out. The source holds several records for some structures; these can differ, active in one and inactive in another. Activity calls are given as the source filed them. Unless noted, calls follow the shape of the dose curve; as a rule, active = well fitted curve in the direction sought with a large enough effect in the repeat runs; inconclusive = weak or mixed curves; inactive = no such curve, though single readings can be large; an effect the other way counts as inactive or inconclusive.

Experiments:
[1] = qHTS assay to identify small molecule antagonists of the glucocorticoid receptor (GR) signaling pathway - cell viability counter screen (AID 720693); also: nearly all actives have a fitted effect of over 55% in size
[2] = qHTS assay for identifying genotoxic compounds that show differential cytotoxicity against isogenic chicken DT40 cell lines with known DNA damage response pathways - Rev3 mutant cell line (AID 743014); also: nearly all actives have a fitted effect of over 55% in size; also: potency is read from the fitted curve at half-maximal effect
[3] = qHTS assay for identifying genotoxic compounds that show differential cytotoxicity against isogenic chicken DT40 cell lines with known DNA damage response pathways - Rad54/Ku70 mutant cell line (AID 743015); also: nearly all actives have a fitted effect of over 60% in size; also: potency is read from the fitted curve at half-maximal effect
[4] = qHTS assay to identify small molecule antagonists of the androgen receptor (AR) signaling pathway - cell viability counter screen (AID 743033; also: nearly all actives have a fitted effect of over 45% in size; also: potency is read from the fitted curve at half-maximal effect)
[5] = biological target: Androgen receptor (Homo sapiens) (UniProt P10275); assay: qHTS assay to identify small molecule agonists of the androgen receptor (AR) signaling pathway (AID 743036; active = well fitted activation curve with a large enough effect in the signal ratio in the repeat runs, with a control signal flat, not every such curve was filed as active; the % refers to the signal ratio)
Sequence of Androgen receptor (Homo sapiens) (P10275 whole entry, looked up): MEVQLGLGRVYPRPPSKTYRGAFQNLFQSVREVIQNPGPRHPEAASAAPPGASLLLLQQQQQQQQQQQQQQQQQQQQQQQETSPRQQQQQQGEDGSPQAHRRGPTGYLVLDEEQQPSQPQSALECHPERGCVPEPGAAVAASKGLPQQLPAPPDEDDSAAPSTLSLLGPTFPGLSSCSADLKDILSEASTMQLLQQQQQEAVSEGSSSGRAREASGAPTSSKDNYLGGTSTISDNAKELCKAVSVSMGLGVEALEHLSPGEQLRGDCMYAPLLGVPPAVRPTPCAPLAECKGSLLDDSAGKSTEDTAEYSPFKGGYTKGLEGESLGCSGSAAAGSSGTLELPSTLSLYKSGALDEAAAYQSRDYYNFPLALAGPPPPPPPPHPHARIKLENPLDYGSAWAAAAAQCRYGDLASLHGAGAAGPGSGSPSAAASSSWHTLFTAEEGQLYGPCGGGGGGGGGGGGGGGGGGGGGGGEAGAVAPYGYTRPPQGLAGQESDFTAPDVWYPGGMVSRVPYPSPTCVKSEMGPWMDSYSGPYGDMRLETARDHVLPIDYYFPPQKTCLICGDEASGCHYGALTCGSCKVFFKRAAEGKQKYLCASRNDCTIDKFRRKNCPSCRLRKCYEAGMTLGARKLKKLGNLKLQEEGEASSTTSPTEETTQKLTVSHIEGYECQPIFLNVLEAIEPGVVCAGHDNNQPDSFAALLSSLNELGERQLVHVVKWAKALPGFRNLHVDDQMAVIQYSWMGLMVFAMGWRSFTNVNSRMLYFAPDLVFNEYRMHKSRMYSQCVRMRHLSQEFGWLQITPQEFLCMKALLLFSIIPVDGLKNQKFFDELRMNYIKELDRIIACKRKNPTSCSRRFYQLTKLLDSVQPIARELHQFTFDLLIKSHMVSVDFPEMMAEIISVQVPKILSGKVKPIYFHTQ
Procedure, shortened: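 Fluorescence from a beta-lactamase FRET substrate served as read-out in AR-UAS-bla GripTite HEK293 cells. Cells were treated with DMSO-dissolved compounds for 16 h at 37C, then with LiveBLAzer B/G substrate for 2 h at room temperature.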

[6] = qHTS assay to identify small molecule antagonists of the androgen receptor (AR) signaling pathway using the MDA cell line - cell viability counter screen (AID 743041; also: nearly all actives have a fitted effect of over 45% in size; also: potency is read from the fitted curve at half-maximal effect)
Procedure, shortened: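 MDA-kb2 AR-luc human breast carcinoma cells (MMTV-luciferase, AR/GR responsive) were treated with compounds plus R1881 agonist for 16 h at 37 °C. Viability was read as CellTiter-Fluor fluorescence in the same wells as the reporter assay.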

[7] = qHTS assay to identify small molecule antagonists of the thyroid receptor (TR) signaling pathway - cell viability counter screen (AID 743064); also: nearly all actives have a fitted effect of over 50% in size; also: potency is read from the fitted curve at half-maximal effect
Procedure, shortened: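 Fluorescence from CellTiter-Fluor, added after 23.5 h exposure at 37 °C, reported viability of GH3.TRE-Luc cells co-treated with compound and 1 nM T3. Measured in the same wells as the luciferase TR readout.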

[8] = qHTS assay for identifying genotoxic compounds that show differential cytotoxicity against isogenic chicken DT40 cell lines with known DNA damage response pathways - wild type cell line (AID 743012); also: nearly all actives have a fitted effect of over 60% in size; also: potency is read from the fitted curve at half-maximal effect
Procedure, shortened: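 Using parental DT40 (300 cells/well), compounds delivered in DMSO incubate 40 h at 37 C/5% CO2. CellTiter-Glo reagent then stands 30 min at room temperature, and luminescence gives cell viability.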

[9] = qHTS assay to identify small molecule antagonists of the thyroid receptor (TR) signaling pathway (AID 743065); also: nearly all actives have a fitted effect of over 55% in size; also: potency is read from the fitted curve at half-maximal effect
Procedure, shortened: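 GH3.TRE-Luc rat pituitary cells carrying two TR response elements driving luciferase were plated for 4 h, given compound plus 1 nM T3 (final), and incubated 23.5 h at 37 C. ONE-Glo luminescence measured reporter inhibition; CellTiter-Fluor fluorescence tracked cytotoxicity.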

[10] = biological target: Androgen receptor (Homo sapiens) (UniProt P10275); assay: qHTS assay to identify small molecule antagonists of the androgen receptor (AR) signaling pathway (AID 743035; active = well fitted inhibition curve with a large enough effect in the signal ratio in the repeat runs, not every such curve was filed as active; the % refers to the signal ratio)
Procedure, shortened: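 Using qHTS, AR-UAS-bla GripTite HEK293 cells received compound, then R1881, and were cultured 16 h at 37C/5% CO2 before a 2 h room-temperature LiveBLAzer B/G FRET substrate step and fluorescence measurement.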

Measured: Potency

OCC1CCCO1 (stereo not given)
not listed: [8] | [9] | [10]
inactive: all other assays above

c1ccc2ccccc2c1
not listed: [5] | [7] | [10]
inactive: all other assays above

C=CC(=O)OCCCCCCCC(C)C
inactive and 27.3 µM (active): [3]
inactive and 54.4 µM (active): [2]
not listed: [8]
inactive: all other assays above

NCCc1ccc(O)c(O)c1
inactive: [1] | [4]
active: [8] 54.6 µM | [2] 15.4 µM | [3] 19.4 µM | [7] 27.4 µM | [9] 48.7 µM

NC(=O)/N=N/C(N)=O
not listed: [5] | [7] | [10]
inactive: all other assays above

Oc1c(Cl)cc(Cl)c(Cl)c1Cl
active: [8] 67.1 µM | [9] 47.5 µM and 30.6 µM
inactive: [1] | [6]

O=C(O)c1cc(-c2ccccc2)nc2ccccc12
not listed: [7] | [8]
inactive: all other assays above

O=c1c(-c2ccc(O)cc2)coc2cc(O)ccc12
inactive: [1] | [2] | [3] | [4] | [6]

CCCCC(CC)COC(=O)/C=C\C(=O)OCC(CC)CCCC (stereo not given)
not listed: [8]
inactive: all other assays above

C=C(C)C(=O)OCC(CC)(COC(=O)C(=C)C)COC(=O)C(=C)C
inactive: [1] | [8] | [4] | [6] | [7] | [9]

C/C=C(C)/C=C/C=C(C)C
active: [8] 61.1 µM | [3] 54.5 µM
inactive: [1] | [4] | [6] | [7]

Cn1c([N+](=O)[O-])cnc1COC(N)=O
not listed: [5] | [10]
inactive: all other assays above

Nc1cc(-c2ccncc2)c[nH]c1=O
not listed: [8]
inactive: all other assays above

O=C(c1cc(O)c(O)c(O)c1)c1ccc(O)c(O)c1O
active: [8] 48.4 µM and 13.7 µM | [2] 30.5 µM and 13.7 µM | [3] 30.5 µM and 13.7 µM | [9] 43.1 µM and 68.6 µM
inactive: [1] | [4] | [6]

COC(=O)Nc1nc2ccc(Sc3ccccc3)cc2[nH]1
inactive: [1] | [4] | [6]
active: [8] 403 nM and 217 nM | [2] 285 nM and 217 nM | [3] 403 nM and 386 nM | [9] 202 nM and 217 nM

Cc1cc(Cc2ccc(N)c(C)c2)ccc1N
inactive: [1] | [4] | [6] | [9]
active: [8] 61.1 µM | [2] 68.6 µM and 54.5 µM | [3] 61.1 µM and 68.6 µM

CCCCCCCCCCCCOCC1CO1 (stereo not given)
not listed: [5] | [10]
inactive: all other assays above

Clc1ccc(Cl)c(Cl)c1Cl
not listed: [5] | [7] | [10]
inactive: all other assays above

OC[C@@H](O)[C@@H](O)[C@H](O)[C@@H](O)CO
not listed: [5] | [10]
inactive: all other assays above

Cc1cc(O)cc(C)c1Cl
not listed: [5] | [7] | [10]
inactive: all other assays above

C=C1C2CCC(C2)C1(C)C (stereo not given)
not listed: [5] | [7] | [10]
inactive: all other assays above

CCCCCCC(C)(C)S
not listed: [5] | [7] | [10]
inactive: all other assays above

CC(=O)Nc1ccc(C(=O)O)cc1
not listed: [5] | [7] | [10]
inactive: all other assays above

COC(=O)c1ccc(C(=O)OC)cc1
not listed: [5] | [10]
inactive: all other assays above

O=C(Cl)c1c(Cl)c(Cl)c(C(=O)Cl)c(Cl)c1Cl
not listed: [5] | [7] | [10]
inactive: all other assays above

CCc1ccccc1O
not listed: [5] | [7] | [10]
inactive: all other assays above

NCc1cccc(CN)c1
not listed: [5] | [7] | [10]
inactive: all other assays above

Cc1ccc(C)c(C)c1
not listed: [7] | [8]
inactive: all other assays above

C[C@@H](O)[C@H]1C(=O)N2C(C(=O)O)=C(S[C@@H]3CN[C@H](C(=O)N(C)C)C3)[C@H](C)[C@H]12
not listed: [2] | [5] | [10]
inactive: all other assays above

CC(C)NCC(O)COc1cccc2ccccc12 (stereo not given)
61.8 µM (active) and inactive: [2] | [3]
inactive: [1] | [4] | [6]
active: [7] 30.6 µM | [9] 61.8 µM and 54.5 µM

CCC(=O)O
inactive: [1] | [2] | [3] | [4] | [6] | [7]

C=C(C#N)C(=O)OCC
inactive and 24.3 µM (active): [3]
inactive and 43.3 µM (active): [2]
inactive: [1] | [4] | [6] | [7] | [9]

CCOC(=O)[C@H](CCc1ccccc1)N[C@@H](C)C(=O)N1Cc2ccccc2C[C@H]1C(=O)O
inactive and 61.6 µM (active): [2]
not listed: [5] | [8] | [10]
inactive: all other assays above

O=S(=O)(Oc1ccc(Cl)cc1Cl)c1ccccc1
inactive: [1] | [3] | [4] | [6] | [7] | [9]

O=S(=O)(O)c1cc(S(=O)(=O)O)c2c(N=Nc3ccccc3)c(O)ccc2c1
active: [6] 27.4 µM and 38.6 µM | [7] 27.4 µM and 68.6 µM
inactive: [1] | [2] | [3] | [4] | [9]

C=C1CC[C@H](O)CC1=C/C=C1\CCC[C@]2(C)[C@@H]([C@H](C)/C=C/[C@H](C)C(C)C)CC[C@@H]12
inactive: [6]
inactive and 43.3 µM (active): [4]
active: [8] 10.6 µM and 13.6 µM and 30.6 µM | [2] 12.1 µM and 24.3 µM | [3] 13.3 µM and 13.6 µM and 27.3 µM | [9] 26.6 µM and 54 µM and 54.5 µM

CC(C)n1c(/C=C/[C@@H](O)C[C@@H](O)CC(=O)O)c(-c2ccc(F)cc2)c2ccccc21
inactive: [1] | [6]
active: [2] 9.4 nM and 3.06 µM | [3] 3.35 µM and 8.63 µM | [9] 13.3 µM and 21.7 µM

CCCCOCCOCCOC(=O)CCCCC(=O)OCCOCCOCCCC
not listed: [5] | [8] | [10]
inactive: all other assays above

Nc1c(S(=O)(=O)O)cc(Br)c2c1C(=O)c1ccccc1C2=O
inactive: [1] | [2] | [3] | [4] | [9]
active: [6] 30.6 µM

CN(C)c1cccc(O)c1
not listed: [5] | [8] | [10]
inactive: all other assays above

Cc1cc(O)c2c(c1)C(=O)c1cc(O)cc(O)c1C2=O
active: [3] 1.68 µM and 3.06 µM | [9] 23.8 µM and 15.4 µM
inactive and 30.6 µM (active): [7]
inactive and 38.6 µM (active): [2]
12 µM (active) and inactive: [4]
inactive: [1] | [6]

CC(=O)CCc1ccccc1
inactive: [1] | [2] | [3] | [4] | [6] | [9]

CCCCCCCCCC(=O)O
inactive and 55 µM (active): [4]
61.2 µM (active) and inactive: [3]
not listed: [2] | [8]
inactive: all other assays above

CCCCC(CC)COC(C)=O (stereo not given)
inactive: [1] | [2] | [3] | [4] | [6] | [9]

CCCCCCCCCCC=CC1CC(=O)OC1=O (stereo not given)
inactive: [1] | [3] | [4] | [6]

CC(=O)[C@@]1(O)CC[C@H]2[C@@H]3CCC4=CC(=O)CC[C@]4(C)[C@H]3CC[C@@]21C
active: [3] 24.3 µM
inactive: [1] | [4] | [6] | [7]
inactive and 17.2 µM (active): [2]

NCCNCCNCCNCCN
not listed: [2] | [8]
inactive: all other assays above

OCCOCCOCCOCCO
not listed: [5] | [8] | [10]
inactive: all other assays above

CCC(C)C=O (stereo not given)
not listed: [5] | [8] | [10]
inactive: all other assays above

CC1=CC[C@H]2C[C@@H]1C2(C)C
inactive: [1] | [2] | [3] | [4] | [6] | [9]

NC(=O)NNc1ccccc1
inactive: [1] | [4] | [6] | [9]

C=C(C)C(=O)OCCC[Si](OC)(OC)OC
inactive: [8] | [2] | [3] | [4] | [6] | [9]

COCC(=O)O
inactive: [1] | [2] | [3] | [4] | [6] | [9]
